Assay outcomes as filed in PubChem BioAssay.
Rows were chosen to be rich in hits. Some 7% of all compounds tested hit in one or more screens of this group.
KAT2A inh = qHTS Assay for Inhibitors of GCN5L2; GCN5L2 HAT assay, ThioGlo1 CoA-SH fluorescence; Potency, µM (top dose mostly 58.9 µM), for the others: at the highest dose activity change, negative = inhibition, usual class: inhibitors; 390,000 tested, 0.21% active; AID 504327, 2011; also: potency is read from the fitted curve at half-maximal effect; % is scaled to controls: 0 for no effect and ±100 for the full control effect
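Compounds, pin-transferred from DMSO stocks, meet 20nM GCN5L2 for 15 min before the reaction begins with H3(1-25) peptide (75uM) and acetyl-CoA (70uM). Thiol-reactive ThioGlo1 reports CoA release over 20 min at room temperature.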
PI5P4Ka inh = qHTS for Inhibitors of phosphatidylinositol 5-phosphate 4-kinase (PI5P4K); Phosphatidylinositol 5-phosphate 4-kinase type-2 alpha (Homo sapiens), P48426; PI5P4Kalpha enzyme, ADP-Glo luminescence, 60 min; stronger effect = lower value; max response, %; 330,000 tested, 1.2% active; AID 652105, 2013; active = max response of -50% or lower; inconclusive = between -30% and -50%; inactive = -30% or higher; also: value at the top dose of about 77 µM; % is scaled to controls: 0 for no effect and ±100 for the full control effect
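Single end-point luminescence (ADP-Glo) quantified ADP from PI5P4Kalpha turnover; ATP 5 microM final, 1 h at RT, 0.1% CHAPS and 0.28 mM EGTA in HEPES pH 7.4.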
HP1b binding inh = HTS for Inhibitors of HP1-beta Chromodomain Interactions with Methylated Histone Tails. AlphaScreen HP1-beta / biotin-H3K9me3 peptide binding. Potency, µM (series often up to 114 µM), for inactives: at the highest dose activity change, negative = inhibition, most hits filed as inhibitors. 390,000 tested, 0.56% active; also: potency is read from the fitted curve at half-maximal effect; nearly all actives have a fitted effect of over 70% in size
Target sequence (P83916 whole entry, looked up): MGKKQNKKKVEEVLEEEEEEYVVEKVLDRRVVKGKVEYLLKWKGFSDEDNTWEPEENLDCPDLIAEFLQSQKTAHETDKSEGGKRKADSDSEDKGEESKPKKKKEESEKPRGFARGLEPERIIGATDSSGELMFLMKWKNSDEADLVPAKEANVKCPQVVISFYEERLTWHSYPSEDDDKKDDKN
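HP1-beta protein (50 nM final) preincubated 30 min at room temperature with biotinylated H3(1-18)K9me3 peptide (50 nM) in PBS pH 7.4, 0.01% Tween-20, then compound added for 30 min. AlphaScreen streptavidin donor/nickel chelate acceptor beads (10 ug/mL final), 30 min dark, luminescence read.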
BAZ2B block = qHTS Assay for Inhibitors of BAZ2B | 360,000 tested, 4.4% active | AID 504333, 2011 | AlphaScreen BAZ2B-H3K14Ac peptide displacement | Potency, µM (titrated, usually from 114 µM), for inactives: at the top dose activity change, negative = inhibition, usual class: inhibitors; also: potency is read from the fitted curve at half-maximal effect; % is scaled to controls: 0 for no effect and ±100 for the full control effect; nearly all actives have a fitted effect of over 60% in size
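AlphaScreen displacement: compounds (up to 110uM) incubated 30 min at room temperature with a preformed 50 nM BAZ2B/50 nM biotinylated H3K14Ac peptide complex in PBS pH 7.4 with Tween-20. Donor and acceptor beads at 10 ug/mL final added, 20 min light-protected before reading.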
PLK1 PBD inh = qHTS for Inhibitors of PLK1-PDB (polo-like kinase 1 - polo-box domain): Primary Screen; Serine/threonine-protein kinase PLK1 (Homo sapiens), P53350; Plk1 PBD binding of FITC phosphopeptide, fluorescence polarization; Potency, µM, inactives show max response, negative = inhibition, most hits filed as inhibitors; 360,000 tested, 2.8% active; AID 720504, 2013; also: potency is read from the fitted curve at half-maximal effect; series mostly up to about 57 µM; % is scaled to controls: 0 for no effect and ±100 for the full control effect; nearly all actives have a fitted effect of over 65% in size
JMJD2A Tudor = qHTS Assay for Inhibitors of JMJD2A-Tudor Domain; Lysine-specific demethylase 4A (Homo sapiens), O75164; AlphaScreen JMJD2A-Tudor / H3K4me3 peptide binding; Potency, µM (highest dose often 114 µM), inactives show top-dose activity change, negative = inhibition, actives largely listed as inhibitors; 390,000 tested, 4.4% active; also: potency is read from the fitted curve at half-maximal effect; % is scaled to controls: 0 for no effect and ±100 for the full control effect; nearly all actives have a fitted effect of over 50% in size
The depositor's hits bear a star; ? = inconclusive; / = no result shown; [ ] = another dose, or the depositor's remark. Unless noted, calls follow the shape of the dose curve; as a rule, active = well fitted curve in the direction sought with a large enough effect; inconclusive = small, poorly fitted or top-dose-only effect, or another doubt; inactive = no such curve, though single readings can be large; an effect the other way counts as inactive or inconclusive.

SMILES	KAT2A inh	PI5P4Ka inh	HP1b binding inh	BAZ2B block	PLK1 PBD inh	JMJD2A Tudor
Nc1c(N)c2ccccc2oc1=O	-11%	/	17%	?	3%	-25%
CC(C)NOC(=O)c1ccc(Cl)cc1	-6%	-11	5%	-10%	30µM*	-20%
CC(C)c1ccc(N2C(=O)/C(=C/N(C)C)SC2=S)cc1	-8%	-27	?	45µM*	-21%	45µM*
Nc1ccccc1Sc1ccc(C(=O)c2ccccc2C(=O)O)cc1[N+](=O)[O-]	20µM*	-66*	1%	-35%	?	?
O=C(CNc1ccc2ccccc2c1)N/N=C/C=C/c1cccc([N+](=O)[O-])c1	-12%	2	16%	89µM*	-4%	?
O=C(O)[C@@H](c1ccccc1)N1Cc2ccccc2C1=O	-7%	1	-11%	20µM*	-15%	25µM*
CCCNC(=S)N1CCN(CC)CC1	3%	-11	-53%	50µM*	-13%	1.8µM*
CCN1c2ccccc2NC2C1C(C(C)=O)C(=O)N2c1ccc(Cl)cc1 (configuration not stated)	-5%	/	-11%	?	-2%	?
CCOC(=O)C(=COC(=O)c1ccccc1)NC(=O)Cc1ccccc1	/	7	38%	/	?	-25%
Cc1ccc(S(=O)(=O)NCc2ccc(C(=O)NC3CCC(O)CC3)cc2)cc1C (configuration not stated)	2%	0	29%	10%	-7%	-10%
COc1cccc(CN(C)C(=O)c2ccc(NS(=O)(=O)c3ccc4[nH]c(=O)[nH]c4c3)cc2)c1OC	?	0	33%	-13%	3%	-12%
Cc1ccc(NC(=O)c2ncn[nH]2)cc1	2%	1	31%	50µM*	4%	10%
CCOC(=O)c1ccc(N=Cc2nc(-c3ccccc3)oc2OC(C)=O)cc1	-6%	/	39%	-25%	4.7µM*	-7%
Cc1ccc(S(=O)(=O)N(C(=O)c2ccncc2)c2ccc(OC(=O)c3ccncc3)c3ccccc23)c(C)c1	-6%	3	?	?	13µM*	?
Cc1cccc(-n2ncc3c(N4CCCC4)ncnc32)c1	-9%	/	40%	0%	-8%	-2%
Nc1cccc(-n2cccc2)c1	4%	-6	-9%	-37%	0%	-30%
CCOC(=O)C1CCCCN1Cc1cccc(OCc2ccccc2)c1 (configuration not stated)	-12%	6	?	?	2%	10µM*
CC(=Nc1cccc(O)c1)c1sc2ccccc2c1O	-2%	/	17%	40µM*	-4%	-10%
N#Cc1cccc2cccc(S(=O)(=O)N3CCOCC3)c12	-1%	8	26%	2%	-5%	-2%
CCOC(=O)c1cnc2ccc(Cl)cc2c1Nc1ccc(N2CCOCC2)cc1	-2%	/	?	14µM*	/	35µM*
Cc1cc(C(=O)N/N=C/c2cc(Cl)cc([N+](=O)[O-])c2O)n[nH]1	3%	-10	27%	50µM*	-4%	?
COc1ccc(CN2CCN(Cc3ccc(C(F)(F)F)cc3)CC2)cc1	-1%	-7	?	25µM*	-10%	7.9µM*
Cc1ccccc1OCC(=O)N/N=C/c1cccn1C	2%	-1	-18%	45µM*	-23%	8%[11.4 µM]
Cc1ccccc1-c1nc(CN2CCC(C(=O)NCc3ccc(F)cc3)CC2)c(C)o1	-8%	/	19%	?	/	-29%
CCCN(Cc1cc2cc(C)ccc2[nH]c1=O)C(=O)c1ccccn1	-1%	?	0%	-14%	19µM*	-19%[11.4 µM]
